# From PubChem BioAssay
# System: Fibrinogen (Alexa647-labelled)
# Test: fibrinogen binders on compound microarrays, profiling panel, artefact control for SMM control-protein annotation, biochemical, small-molecule microarray, 635/667 nm fluorescence (AID 1131);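 further: z-score merges 667 nm fluorescence with per-spot signal-to-noise over triplicate slides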
# Settings: fibrinogen-A647 binding fluorescence, higher = more signal
row,Compound,composite z-score
1,O=C(NC1CC1)[C@@H]1c2ccccc2C(=O)N(Cc2cc(C(F)(F)F)cc(C(F)(F)F)c2)[C@H]1c1ccc(CO)cc1,0.427
2,C=C(/C(=C/C[C@@H](OC(C)=O)c1cccc(OCCO)c1)c1cnc2ccccc2c1)C(C)C,-0.31
3,O=C1C2C=CC(C(O)c3cccs3)N(Nc3ccc([N+](=O)[O-])cc3)C2C(=O)N1c1ccccc1 (stereo not given),0.697
4,C[N+](C)(C)CCCC[C@@H]1NC(=O)[C@H]2C[C@@H](C(=O)NCCCCCNC(=O)CS)[C@@H](c3cccc(OCCO)c3)N2C1=O,0.821
5,COCCOC(=O)N1C(=O)[C@@]2(c3cc(C#CCC(C(=O)OC)C(=O)OC)ccc31)[C@H](c1ccc(O)cc1)N1[C@H](c3ccccc3)[C@H](c3ccccc3)OC(=O)[C@H]1[C@@H]2C(=O)Nc1nc2ccccc2s1,0.954
6,COC(=O)[C@@]1(Cc2ccc(OC)cc2)[C@H]2c3cc(C(=O)N4CCCC4)n(Cc4c(CO)[nH]cc(C)c4=O)c3C[C@H]2CN1C(=O)c1ccccc1,0.91
7,O=C1C[C@]2(c3ccc([N+](=O)[O-])cc3)C(=O)N(C3CC3)c3cc(CO)ccc3[C@H]2N1C1CCCCC1,-0.408
8,C=C(COC)/C(=C/C[C@@H](OC(C)=O)c1ccccc1OCCO)c1cnc2ccccc2c1,0.0866
9,COCCOC(=O)N1C(=O)[C@@]2(c3cc(C#CC4(O)CCCCCC4)ccc31)[C@H](c1ccc(O)cc1)N1[C@H](c3ccccc3)[C@H](c3ccccc3)OC(=O)[C@H]1[C@@H]2C(=O)N1CCCCCCC1,0.605
10,C=CCOC(=O)[C@@H]1[C@H]2C(=O)O[C@H](c3ccccc3)[C@H](c3ccccc3)N2[C@H](c2ccc(OCCOC(=O)[C@H]3C[C@H]4C(=O)N[C@@H](CCCCN(C)C)C(=O)N4[C@H]3c3ccc(O)cc3)cc2)[C@@]12C(=O)Nc1ccc(I)cc12,0.541
11,COC(=O)C[C@H]1O[C@@]2(C[C@@H]1[Si](C)(C)C)C(=O)N(C)c1ccccc12,0.78
12,C=CCC(OC(C)=O)[C@@H]1[C@@H](N(Cc2cc3ccccc3o2)C(=O)c2cccc3ccccc23)c2cc(OCCCO)ccc2N1C(=O)c1ccc2ccccc2n1 (stereo not given in full),-0.137
13,COC(=O)[C@@]1(Cc2ccc(OC)cc2)[C@H]2c3cc(C(=O)N4CCCC4)n(CCn4cc([N+](=O)[O-])nc4C)c3C[C@H]2CN1C(=O)c1ccccc1,1
14,CCCCCC1=C2CNC(CC(C)C)(C(=O)OC)C=C2C(C)C1=O (stereo not given),0.955
15,O=C1C=C(c2ccccc2)C(=O)C2=C1CC([C@H]1Oc3ccccc3S(=O)(=O)N3CCC[C@@H]13)=CC2,-0.472
16,COCCOC(=O)N1C(=O)[C@@]2(c3cc(C#CCC(C(=O)OC)C(=O)OC)ccc31)[C@H](C(=O)Nc1nc3ccccc3s1)[C@H]1C(=O)O[C@H](c3ccccc3)[C@H](c3ccccc3)N1[C@@H]2c1ccc(O)cc1,0.461
17,C=CCC(OC(C)=O)[C@@H]1[C@@H](N(Cc2ccc(-c3cccc(C(F)(F)F)c3)o2)C(=O)c2ccc(-c3ccccc3)cc2)c2cc(OCCCO)ccc2N1C(=O)c1ccc2ccccc2c1 (stereo not given in full),-0.0951
18,Cc1ccc(S[C@]2(C(=O)NCCCN(C)C)CC(=O)N(Cc3ccccc3C(F)(F)F)[C@@H]2c2ccc(CO)cc2I)cc1,-0.745
19,CN(C)CCCC[C@@H]1NC(=O)[C@H]2C[C@@H](C(=O)O)[C@@H](c3ccc(O)cc3)N2C1=O,1.04
20,COCCOC(=O)N1C(=O)[C@@]2(c3cc(C#CCCO)ccc31)[C@H](c1ccc(OCCO)cc1)N1[C@H](c3ccccc3)[C@H](c3ccccc3)OC(=O)[C@H]1[C@@H]2C(=O)N1CCCCCCC1,0.726
21,CCN(CC)c1ccc(N2CC=CC34O[C@@H]5C=CCCOC(=O)C5[C@H]3C(=O)N(C(C)CO)[C@@H]4C2=O)cc1 (stereo not given in full),-0.943
22,CC(C)=CCCC(C)=CC(O)C1C=CC2C(=O)NC(=O)C2N1Nc1ccc(Cl)cc1Cl (stereo not given),0.44
23,COC(=O)[C@@]1(Cc2ccc(F)cc2)[C@H]2c3cc(C(=O)N(C)C)n(CCc4ccc(O)c(O)c4)c3C[C@H]2CN1C(=O)c1ccccc1,0.823
24,N#Cc1ccc(-c2cccc(=O)o2)cc1,0.474
25,COC(=O)[C@@]1(Cc2ccccc2)[C@H]2c3cc(C(=O)N(C)C)n(CCO)c3C[C@H]2CN1C(=O)c1ccccc1,1.02
26,C=CCOC(=O)[C@H]1[C@@H]2C(=O)O[C@@H](c3ccccc3)[C@@H](c3ccccc3)N2[C@@H](c2ccc(OCCOC(=O)[C@@H]3C[C@@H]4C(=O)N[C@@H](CCCC[N+](C)(C)C)C(=O)N4[C@@H]3c3ccc(O)cc3)cc2)[C@]12C(=O)Nc1ccc(I)cc12,0.4

# Biological target: Follistatin (Homo sapiens) (UniProt P19883)
# Test: follistatin binders on small-molecule microarrays, primary screen, biochemical, small-molecule microarray, 635/667 nm fluorescence (AID 1132)
# Settings: FST binding, 635 nm fluorescence, higher = more signal
# Chain of Follistatin (Homo sapiens) (P19883 whole entry, looked up): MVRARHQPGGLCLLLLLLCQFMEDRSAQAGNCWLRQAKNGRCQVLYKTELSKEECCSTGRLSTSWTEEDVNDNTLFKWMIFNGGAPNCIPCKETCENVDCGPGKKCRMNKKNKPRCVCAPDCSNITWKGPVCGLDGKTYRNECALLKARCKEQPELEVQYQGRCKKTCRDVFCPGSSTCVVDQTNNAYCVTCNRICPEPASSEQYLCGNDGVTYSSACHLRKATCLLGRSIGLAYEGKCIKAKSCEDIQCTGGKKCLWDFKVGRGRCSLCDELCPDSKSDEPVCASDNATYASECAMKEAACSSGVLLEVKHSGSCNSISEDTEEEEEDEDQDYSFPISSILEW
row,Compound,composite z-score
1,CCOC(=O)C[C@H]1[C@H](OC(=O)Cc2ccc3c(c2)OCO3)[C@@H](NC(=O)Cc2ccc(OC)cc2)c2cc(OCCCO)ccc2N1C(=O)Cc1ccc(OC)cc1,-0.147
2,COC(=O)[C@@]1(Cc2ccccc2)[C@H]2c3cc(C(=O)N4CCCC4)n(Cc4ccc(OC)c(OC)c4)c3C[C@H]2CN1C(=O)c1ccccc1,0.528
3,[N-]=[N+]=Nc1ccccc1C[C@]1(C(=O)N2CCOCC2)N=C(c2ccc(OCCCO)cc2)O[C@H]1c1ccccc1N=[N+]=[N-],1.41
4,CC(C)(C)N1CC=CC23O[C@@H]4/C=C\CCCOC(=O)C4[C@H]2C(=O)N(CCCO)[C@@H]3C1=O (stereo not given in full),-0.768
5,COc1ccc(CCNC(=O)[C@@H]2c3ccccc3C(=O)N(Cc3ccccc3OC)[C@H]2c2ccc(CO)cc2)cc1,0.674
6,NC(=O)NCC#Cc1ccc2c(c1)[C@]1(C(=O)N2)[C@H](c2ccc(OCCO)cc2)N2[C@H](c3ccccc3)[C@H](c3ccccc3)OC(=O)[C@H]2[C@@H]1C(=O)O,-0.044
7,COc1ccc(C(=O)Nc2ccc3c(c2)[C@@]2(O[C@H](CCO)[C@@H]([Si](C)(C)c4ccc(OC)cc4)[C@@H]2C)C(=O)N3Cc2ccccc2)cc1,1.25
8,COC(=O)C1=CC(CCCO)=CC(c2cccs2)N(Cc2cc3c(cc2Br)OCO3)C=C1C(=O)OC (stereo not given),1.08
9,O=C1O[C@H](c2ccccc2)[C@H](c2ccccc2)N2[C@H]1[C@@H](C(=O)O)[C@]1(C(=O)Nc3ccc(C#CCCO)cc31)[C@H]2c1ccc(OCCO)cc1,1.22
10,CCOC(=O)C[C@H]1[C@H](OC(=O)Cc2ccc3c(c2)OCO3)[C@@H](NC(=O)c2ccc3ccccc3n2)c2cc(OCCCO)ccc2N1C(=O)Cc1ccc(OC)cc1,0.72
11,O=C(NC1CC1)[C@@H]1c2ccccc2C(=O)N(Cc2cc(C(F)(F)F)cc(C(F)(F)F)c2)[C@H]1c1ccc(CO)cc1,0.755
12,C=C(/C(=C/C[C@@H](OC(C)=O)c1cccc(OCCO)c1)c1cnc2ccccc2c1)C(C)C,1.5
13,O=C1C2C=CC(C(O)c3cccs3)N(Nc3ccc([N+](=O)[O-])cc3)C2C(=O)N1c1ccccc1 (stereo not given),0.337
14,C[N+](C)(C)CCCC[C@@H]1NC(=O)[C@H]2C[C@@H](C(=O)NCCCCCNC(=O)CS)[C@@H](c3cccc(OCCO)c3)N2C1=O,0.78
15,COCCOC(=O)N1C(=O)[C@@]2(c3cc(C#CCC(C(=O)OC)C(=O)OC)ccc31)[C@H](c1ccc(O)cc1)N1[C@H](c3ccccc3)[C@H](c3ccccc3)OC(=O)[C@H]1[C@@H]2C(=O)Nc1nc2ccccc2s1,1.42
16,COC(=O)[C@@]1(Cc2ccc(OC)cc2)[C@H]2c3cc(C(=O)N4CCCC4)n(Cc4c(CO)[nH]cc(C)c4=O)c3C[C@H]2CN1C(=O)c1ccccc1,-0.116
17,O=C1C[C@]2(c3ccc([N+](=O)[O-])cc3)C(=O)N(C3CC3)c3cc(CO)ccc3[C@H]2N1C1CCCCC1,-0.0193
18,C=C(COC)/C(=C/C[C@@H](OC(C)=O)c1ccccc1OCCO)c1cnc2ccccc2c1,1.43
19,COCCOC(=O)N1C(=O)[C@@]2(c3cc(C#CC4(O)CCCCCC4)ccc31)[C@H](c1ccc(O)cc1)N1[C@H](c3ccccc3)[C@H](c3ccccc3)OC(=O)[C@H]1[C@@H]2C(=O)N1CCCCCCC1,1.39
20,C=CCOC(=O)[C@@H]1[C@H]2C(=O)O[C@H](c3ccccc3)[C@H](c3ccccc3)N2[C@H](c2ccc(OCCOC(=O)[C@H]3C[C@H]4C(=O)N[C@@H](CCCCN(C)C)C(=O)N4[C@H]3c3ccc(O)cc3)cc2)[C@@]12C(=O)Nc1ccc(I)cc12,1.4
21,COC(=O)C[C@H]1O[C@@]2(C[C@@H]1[Si](C)(C)C)C(=O)N(C)c1ccccc12,0.501
22,C=CCC(OC(C)=O)[C@@H]1[C@@H](N(Cc2cc3ccccc3o2)C(=O)c2cccc3ccccc23)c2cc(OCCCO)ccc2N1C(=O)c1ccc2ccccc2n1 (stereo not given in full),0.403
23,COC(=O)[C@@]1(Cc2ccc(OC)cc2)[C@H]2c3cc(C(=O)N4CCCC4)n(CCn4cc([N+](=O)[O-])nc4C)c3C[C@H]2CN1C(=O)c1ccccc1,0.116
24,CCCCCC1=C2CNC(CC(C)C)(C(=O)OC)C=C2C(C)C1=O (stereo not given),-0.127
25,O=C1C=C(c2ccccc2)C(=O)C2=C1CC([C@H]1Oc3ccccc3S(=O)(=O)N3CCC[C@@H]13)=CC2,0.316
26,COCCOC(=O)N1C(=O)[C@@]2(c3cc(C#CCC(C(=O)OC)C(=O)OC)ccc31)[C@H](C(=O)Nc1nc3ccccc3s1)[C@H]1C(=O)O[C@H](c3ccccc3)[C@H](c3ccccc3)N1[C@@H]2c1ccc(O)cc1,1.3
27,C=CCC(OC(C)=O)[C@@H]1[C@@H](N(Cc2ccc(-c3cccc(C(F)(F)F)c3)o2)C(=O)c2ccc(-c3ccccc3)cc2)c2cc(OCCCO)ccc2N1C(=O)c1ccc2ccccc2c1 (stereo not given in full),1.02
28,Cc1ccc(S[C@]2(C(=O)NCCCN(C)C)CC(=O)N(Cc3ccccc3C(F)(F)F)[C@@H]2c2ccc(CO)cc2I)cc1,0.0315
29,CN(C)CCCC[C@@H]1NC(=O)[C@H]2C[C@@H](C(=O)O)[C@@H](c3ccc(O)cc3)N2C1=O,1.52
